Assay outcomes deposited in PubChem BioAssay by National Center for Advancing Translational Sciences (NCATS).
In the library only some 3.4% were active in any assay of this set; here they are far more common.
p53ts 39C kill – qHTS Screen for Compounds that Selectively Target Cancer Cells with p53 Mutations: Cytotoxicity of p53ts Cells at the Nonpermissive Temperature | H1299-p53A138V viability at 39C, ATP luminescence, 24 h | AID 902, 2007 | hit rate 1.5% among 130,000 | Potency, µM (titrated, usually from 46.1 µM), without a hit: top-dose activity change, negative = cell killing, actives largely listed as cytotoxic; note: % is set by controls: 0 for no effect and ±100 for the full control effect; nearly all actives have a fitted effect of over 55% in size
p53ts 32C kill – qHTS Screen for Compounds that Selectively Target Cancer Cells with p53 Mutations: Cytotoxicity of p53ts Cells at the Permissive Temperature | Potency, µM (titrated, usually from 46.1 µM), for the others: at the top dose activity change, negative = cytotoxicity, most hits filed as cytotoxic | H1299-p53A138V at 32C, ATP luminescence viability, 24 h | hit rate 0.93% among 130,000;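 note: 0% = DMSO and -100% = full killing by reference compound; nearly all actives have a fitted effect of over 55% in size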
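ATP-content luminescence (ATPlite) read-out after 24 h compound exposure at 32C in H1299-p53A138V cells (600/well). Tested up to 46 uM. Normalized to DMSO (0%) and 100 uM tamoxifen (100% killing); Hill-fit AC50.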
Tau filament bind – qHTS Assay for Tau Filament Binding; AID 596, 2007; Potency, µM (titrated, usually from 57.1 µM), for inactives: top-dose activity change, negative = inhibition; hit rate 2% among 71,000; recombinant tau filaments, thioflavin S fluorescence, 15 h; filaments grown with octadecylsulfate alongside compound; Microtubule-associated protein tau (Homo sapiens), P10636;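 note: % is set by controls: 0 for no effect and ±100 for the full control effect; actives lower thioflavin S fluorescence by blocking filaments or displacing dye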
Target sequence (P10636 whole entry, looked up): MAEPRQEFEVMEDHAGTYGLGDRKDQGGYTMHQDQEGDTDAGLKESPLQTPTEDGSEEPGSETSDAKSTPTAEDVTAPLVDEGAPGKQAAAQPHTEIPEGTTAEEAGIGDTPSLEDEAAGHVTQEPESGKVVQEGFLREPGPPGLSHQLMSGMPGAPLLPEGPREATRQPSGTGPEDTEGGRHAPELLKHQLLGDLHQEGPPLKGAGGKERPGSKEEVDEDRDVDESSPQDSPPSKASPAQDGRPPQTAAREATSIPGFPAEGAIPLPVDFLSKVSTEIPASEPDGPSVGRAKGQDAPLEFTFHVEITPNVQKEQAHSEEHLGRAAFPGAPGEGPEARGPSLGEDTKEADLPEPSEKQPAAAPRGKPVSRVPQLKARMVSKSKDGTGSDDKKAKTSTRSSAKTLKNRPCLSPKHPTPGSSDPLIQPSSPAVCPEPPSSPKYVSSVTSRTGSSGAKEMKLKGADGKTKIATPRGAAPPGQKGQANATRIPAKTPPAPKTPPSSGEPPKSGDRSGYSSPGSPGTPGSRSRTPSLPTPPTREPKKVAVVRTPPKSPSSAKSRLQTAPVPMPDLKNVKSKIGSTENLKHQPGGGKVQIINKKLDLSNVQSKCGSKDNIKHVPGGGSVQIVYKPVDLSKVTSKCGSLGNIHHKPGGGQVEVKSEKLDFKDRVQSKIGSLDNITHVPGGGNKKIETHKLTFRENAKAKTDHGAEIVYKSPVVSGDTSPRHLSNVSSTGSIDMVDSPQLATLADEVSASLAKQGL
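ThS-based fibril read: tau 1 uM final, inducer ODS 30 uM final, 37 C for 15 h, ex 450/em 510 nm.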
FLuc inh – qHTS Assay for Inhibitors of Firefly Luciferase. purified firefly luciferase, luminescence, 8 min. Potency, µM (doses to about 57.1 µM), inactives show top-dose activity change, negative = inhibition, actives largely listed as inhibitors. hit rate 2.2% among 72,000; note: % is set by controls: 0 for no effect and ±100 for the full control effect; nearly all actives have a fitted effect of over 40% in size
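Titration-based qHTS; buffer 50 mM imidazole pH 7.2, 50 mM KCl, 7 mM MgCl2, 10 uM ATP, 0.01% Tween 20, 0.05% BSA; luciferase/luciferin detector mix added after compound; 8 min, ambient; luminescence.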
Imprint erasure – qHTS Assay for Compounds that Induce Erasure of Genomic Imprints; mouse ES Peg3-LacZ reporter, beta-gal luminescence, 40 h; Potency, µM (doses to about 60.7 µM), inactives show top-dose activity change, positive = activation, actives largely listed as activators; hit rate 0.02% among 110,000; AID 1948, 2009
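Gelatin-coated wells received 300 freshly trypsinized female ES cells with a Peg3LacZ-Neo reporter on the maternal allele, then incubated 40 hours at 37C. BetaGlo was added for 5 minutes at room temperature before a single luminescence read.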
* hit, by the source's call; ? = inconclusive; / = not tested or not shown; ! = not active in a repeat; [ ] = dose if it differs, or a comment. Calls come from the whole dose curve; as a rule, active = well fitted curve in the direction sought with a large enough effect; inconclusive = small, poorly fitted or top-dose-only effect, or another doubt; inactive = no such curve, though single readings can be large; an effect the other way counts as inactive or inconclusive. Potency is the fitted concentration of half-maximal effect.

SMILES | p53ts 39C kill | p53ts 32C kill | Tau filament bind | FLuc inh | Imprint erasure
Cc1cccc(CNC(=O)CCCN2C(=O)COc3ccc(C)cc32)c1 | 1% | 1% | / | / | -12%[10.9 µM]
COc1ccc(Cl)cc1NC(=O)CSc1nnc2[nH]c(=O)cc(-c3ccccc3)n12 | 3.2µM* | ? | / | / | -4%[10.9 µM]
CC(C)(C)NC(=O)c1ccc2nccnc2c1 | 4% | 4% | -6% | 0% | 0%
O=C(Nc1ccc2c(c1)ncn2-c1ccccc1)c1ccco1 | ? | -22% | -5% | 13µM* | 2%
Cc1ccc(-n2nc(C)c(C(=O)NCCCN3CCN(c4cccc(Cl)c4)CC3)c2-n2cccc2)cc1 | ? | ? | / | / | -14%[10.9 µM]
COc1ccc(CNC(=O)Cn2c(=O)oc3cc(S(=O)(=O)NCc4ccccc4)ccc32)cc1 | ? | 9% | / | / | -18%[10.9 µM]
c1cnc2c(c1)ccc1cccnc12 | 3.2µM* | ? | -7%[11.4 µM] | 0%[11.4 µM] | -54%
Cc1ccc(-n2ncc3c(Nc4ccccc4C)ncnc32)cc1 | ? | ? | / | / | -12%[10.9 µM]
CC(C)COc1ccc(-c2nnc(-c3ccco3)o2)cc1 | ? | ? | 27% | 16µM* | /
Nc1cccc(-c2nc3ccccc3[nH]2)c1 | ? | ? | -2% | 13µM* | -80%
CC(C)C1O[C@H](/C=C\c2ccccc2)OCC1(C)C (some centres not stated) | / | / | / | / | -10%[10.9 µM]
c1cnc2c(OCc3nc4ccccc4[nH]3)cccc2c1 | ? | -26% | 4% | 20µM* | -22%
Cc1ccc(C)c(N2CCN(CCCNC(=O)c3ccc4nc(N5CCC(C)CC5)sc4c3)CC2)c1 | 13µM* | -6% | / | / | -19%[10.9 µM]
Cc1noc(C)c1COC(=O)CCN1c2ccccc2Sc2ccccc21 | -14% | 0% | 20µM* | -2% | -14%
CC(C)=CCc1c2c(c3occ(-c4ccc(O)c(O)c4)c(=O)c3c1O)C=CC(C)(C)O2 | ? | ? | 3.2µM* | 2%[11.4 µM] | -42%[10.9 µM]
COc1ccc(-c2nc3cnc(N(C)C)nc3n(CCc3ccccc3)c2=O)cc1 | -1% | -2% | -6% | 1%[11.4 µM] | /
O=c1c(-c2ccc(F)c(F)c2)nc2cncnc2n1Cc1ccccc1 | -7% | -19% | 13µM* | 0%[11.4 µM] | /
CC(C)c1ccc(S(=O)(=O)c2nnn3c2nc(N2CCCCC2)c2sccc23)cc1 | -4% | 20% | / | / | -9%[10.9 µM]
CCOC(=O)c1c(C)[nH]c2ccc3c(c12)CN1CCc2cc(OC)ccc2[C@@H]1O3 | -18% | -14% | 2.5µM* | 1% | -19%
COc1cccc(C(=O)Nc2cccc(NC(C)=O)c2)c1 | -3% | -14% | -7% | -8% | -48%
CCN1CCN(Cc2ccc(NC(=O)Nc3ccccc3OC)cc2)CC1 | 10µM* | 7.9µM* | 1% | ? | 2%
Cc1ccc(CN2C(=O)c3ccccc3Sc3ccc(C(=O)OCc4ccco4)cc32)cc1 | -23% | -2% | / | / | -7%[10.9 µM]
CCOc1cccc2cc(-c3cn4cc(C)ccc4n3)c(=O)oc12 | ? | ? | 0% | 0.16µM* | -14%
COc1ccc(CCCc2nnc(SCC(=O)Nc3ncc(C)s3)o2)cc1 | ? | -28% | -17% | 16µM* | -22%
O=C(Nc1ccncc1)C1COc2ccccc2O1 (configuration not stated) | 14% | -1% | 2% | -2% | -12%
c1ccc2c(c1)CCN(c1nc3cc4c(cc3s1)OCCO4)C2 | 2µM* | 1.6µM* | -7% | 0.32µM* | -81%
COc1ccc(Nc2c(C)cccc2C)cc1 | 9% | 1% | / | / | /
OC(CN1CCNCC1)Cn1c2ccc(Br)cc2c2cc(Br)ccc21 (configuration not stated) | 13µM* | ? | / | / | -42%
N=c1n(CCO)c2ccccc2n1Cc1ccccc1Cl | 14% | 1% | 109% | 2% | -10%
